Test results published in the supplement of paper PMC10849652.
The full data set covers some 8,800 targets. This sample favours those with a hit. About 0.5% of all pairs of compound and target were hits.

Assays:
Assay in all cases: log2 fold change, soluble protein after heating vs DMSO (PISA); higher = thermal stabilisation; K562 lysate, 10 uM; active = over 0.2 and 3.5 SD of the protein, either way, in both replicates (recomputed)
alvocidib = compound: CN1CC[C@H](c2c(O)cc(O)c3c(=O)cc(-c4ccccc4Cl)oc23)[C@H](O)C1 [alvocidib]
In short: (§1)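 Values give the log-two fold change in thermal stability against solvent controls, from duplicates. Crude K562 extract at 1 mg/mL protein, made by dounce homogenisation in PBS pH 7.4 with 1 mM MgCl2, was treated with 10 μM compound for 30 min. After 3 min heating across 48°C-58°C, aliquots were pooled, adjusted to 0.5% NP-40 at 4°C and centrifuged at 21,000xg for 90 min. The supernatant was measured by TMTpro 16plex LC-MS/MS with channel sums equalised.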

Tubastatin A = compound: CN1CCc2c(c3ccccc3n2Cc2ccc(C(=O)NO)cc2)C1 [Tubastatin A]
In short: as §1

[1] = compound: CNC(=O)C1=CC=CC=C1NC2=NC(=NC=C2Cl)NC3=C(C=C(C=C3)N4CCOCC4)OC
In short: as §1

defactinib = compound: CNC(=O)c1ccc(Nc2ncc(C(F)(F)F)c(NCc3nccnc3N(C)S(C)(=O)=O)n2)cc1 [defactinib]
In short: as §1

[2] = compound: CNc1nc(-c2ccc3c(N)n[nH]c3c2)cc(N2C[C@@H](C(=O)NC3CCCCC3)CC[C@H]2C)n1
In short: as §1

encorafenib = compound: COC(=O)N[C@@H](C)CNc1nccc(-c2cn(C(C)C)nc2-c2cc(Cl)cc(NS(C)(=O)=O)c2F)n1 [encorafenib]
In short: as §1

[3] = compound: COC(=O)[C@H](CCSC)NC(=O)C1=C(C=C(C=C1)NC[C@H](CS)N)C2=CC=CC=C2
In short: as §1

alisertib = compound: COc1cc(Nc2ncc3c(n2)-c2ccc(Cl)cc2C(c2c(F)cccc2OC)=NC3)ccc1C(=O)O [alisertib]
In short: as §1

[4] = compound: COc1cc2nc(-c3cc(F)ccc3O)nc(N[C@@H]3CNC[C@H]3C(C)(C)O)c2cc1OC
In short: as §1

gefitinib = compound: COc1cc2ncnc(Nc3ccc(F)c(Cl)c3)c2cc1OCCCN1CCOCC1 [gefitinib]
In short: as §1

lapatinib = compound: CS(=O)(=O)CCNCc1ccc(-c2ccc3ncnc(Nc4ccc(OCc5cccc(F)c5)c(Cl)c4)c3c2)o1 [lapatinib]
In short: as §1

pictilisib = compound: CS(=O)(=O)N1CCN(Cc2cc3nc(-c4cccc5[nH]ncc45)nc(N4CCOCC4)c3s2)CC1 [pictilisib]
In short: as §1

crizotinib = compound: C[C@@H](Oc1cc(-c2cnn(C3CCNCC3)c2)cnc1N)c1c(Cl)ccc(F)c1Cl [crizotinib]
In short: as §1

[5] = compound: C[C@H](C1=CC=C(C=C1)C(=O)NC2=C3C=CNC3=NC=C2)N
In short: as §1

duvelisib = compound: C[C@H](Nc1ncnc2nc[nH]c12)c1cc2cccc(Cl)c2c(=O)n1-c1ccccc1 [duvelisib]
In short: as §1

gandotinib = compound: Cc1cc(Nc2cc(CN3CCOCC3)c3nc(C)c(Cc4ccc(Cl)cc4F)n3n2)n[nH]1 [gandotinib]
In short: as §1

tozasertib = compound: Cc1cc(Nc2cc(N3CCN(C)CC3)nc(Sc3ccc(NC(=O)C4CC4)cc3)n2)n[nH]1 [tozasertib]
In short: as §1

doramapimod = compound: Cc1ccc(-n2nc(C(C)(C)C)cc2NC(=O)Nc2ccc(OCCN3CCOCC3)c3ccccc23)cc1 [doramapimod]
In short: as §1

bafetinib = compound: Cc1ccc(NC(=O)c2ccc(CN3CC[C@H](N(C)C)C3)c(C(F)(F)F)c2)cc1Nc1nccc(-c2cncnc2)n1 [bafetinib]
In short: as §1

[6] = compound: Cc1cccc(CC(=O)N2CCc3c2ccc(-c2cn(C)c4ncnc(N)c24)c3F)n1
In short: as §1

Measured: log2 fold change

PPP1R8 (UniProt Q12972)
inactive: alvocidib -0.095 | Tubastatin A 0.028 | [1] -0.025 | defactinib -0.003 | [2] 0.044 | encorafenib 0.028 | [3] -0.049 | alisertib 0.022 | [4] -0.012 | gefitinib -0.05 | lapatinib 0.025 | pictilisib -0.008 | crizotinib 0.021 | [5] -0.236 | duvelisib -0.035 | gandotinib 0.108 | tozasertib -0.014 | doramapimod -0.011 | bafetinib -0.01 | [6] 0.091

PTPN2 (UniProt P17706)
Sequence of UniProt P17706 (P17706 whole entry, looked up): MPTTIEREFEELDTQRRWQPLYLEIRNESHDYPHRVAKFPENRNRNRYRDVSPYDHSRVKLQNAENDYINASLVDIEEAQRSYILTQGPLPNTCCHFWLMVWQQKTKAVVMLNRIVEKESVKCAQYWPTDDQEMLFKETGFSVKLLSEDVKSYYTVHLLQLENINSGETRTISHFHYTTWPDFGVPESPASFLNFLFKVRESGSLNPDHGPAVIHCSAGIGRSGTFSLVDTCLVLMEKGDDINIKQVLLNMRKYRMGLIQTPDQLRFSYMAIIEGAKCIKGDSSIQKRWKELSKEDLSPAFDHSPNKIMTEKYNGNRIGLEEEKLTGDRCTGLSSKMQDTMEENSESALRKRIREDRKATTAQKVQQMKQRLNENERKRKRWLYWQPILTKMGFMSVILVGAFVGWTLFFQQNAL
inactive: alvocidib -0.036 | Tubastatin A -0.115 | [1] 0.049 | defactinib -0.008 | [2] 0.005 | encorafenib -0.035 | [3] 0.053 | alisertib 0.052 | [4] -0.006 | gefitinib -0.006 | lapatinib -0.016 | pictilisib -0.01 | crizotinib -0.074 | [5] -0.084 | duvelisib -0.042 | gandotinib -0.013 | tozasertib -0.037 | doramapimod -0.012 | bafetinib -0.077 | [6] 0.071

PPP2R5C isoform 4 (UniProt Q13362)
Sequence of UniProt Q13362 (Q13362 whole entry, looked up): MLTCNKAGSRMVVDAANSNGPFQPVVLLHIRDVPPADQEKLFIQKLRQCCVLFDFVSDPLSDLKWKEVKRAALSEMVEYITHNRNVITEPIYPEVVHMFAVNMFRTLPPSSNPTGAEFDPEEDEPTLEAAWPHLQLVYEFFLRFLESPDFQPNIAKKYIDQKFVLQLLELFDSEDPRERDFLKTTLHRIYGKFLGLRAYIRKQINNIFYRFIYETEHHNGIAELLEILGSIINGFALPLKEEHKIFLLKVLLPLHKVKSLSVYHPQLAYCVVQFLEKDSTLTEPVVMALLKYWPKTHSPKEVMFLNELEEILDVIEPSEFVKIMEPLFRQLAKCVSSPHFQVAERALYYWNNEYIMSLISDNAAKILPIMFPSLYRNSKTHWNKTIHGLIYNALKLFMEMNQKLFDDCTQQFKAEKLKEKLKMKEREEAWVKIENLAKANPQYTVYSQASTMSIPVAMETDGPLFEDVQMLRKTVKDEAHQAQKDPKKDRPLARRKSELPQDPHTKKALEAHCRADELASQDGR
inactive: alvocidib 0.059 | Tubastatin A -0.014 | [1] -0.022 | defactinib -0.01 | [2] -0.08 | encorafenib -0.03 | [3] -0.047 | alisertib -0.036 | [4] 0.009 | gefitinib -0.007 | lapatinib -0.05 | pictilisib 0 | crizotinib 0.015 | [5] -0.051 | duvelisib 0.213 | gandotinib -0.034 | tozasertib 0.025 | doramapimod -0.11 | bafetinib -0.077 | [6] 0.055

PIKFYVE (UniProt Q9Y2I7)
inactive: alvocidib -0.049 | Tubastatin A -0.126 | [1] 0.032 | defactinib 0.078 | [2] -0.031 | encorafenib 0.044 | [3] 0.088 | alisertib 0.031 | [4] 0.004 | gefitinib -0.005 | lapatinib -0.039 | pictilisib -0.06 | crizotinib -0.002 | [5] -0.058 | duvelisib -0.013 | gandotinib 0.01 | tozasertib -0.014 | doramapimod 0.029 | bafetinib -0.053 | [6] 0.066

PRPH isoform 2 (UniProt P41219)
Sequence of UniProt P41219 (P41219 whole entry, looked up): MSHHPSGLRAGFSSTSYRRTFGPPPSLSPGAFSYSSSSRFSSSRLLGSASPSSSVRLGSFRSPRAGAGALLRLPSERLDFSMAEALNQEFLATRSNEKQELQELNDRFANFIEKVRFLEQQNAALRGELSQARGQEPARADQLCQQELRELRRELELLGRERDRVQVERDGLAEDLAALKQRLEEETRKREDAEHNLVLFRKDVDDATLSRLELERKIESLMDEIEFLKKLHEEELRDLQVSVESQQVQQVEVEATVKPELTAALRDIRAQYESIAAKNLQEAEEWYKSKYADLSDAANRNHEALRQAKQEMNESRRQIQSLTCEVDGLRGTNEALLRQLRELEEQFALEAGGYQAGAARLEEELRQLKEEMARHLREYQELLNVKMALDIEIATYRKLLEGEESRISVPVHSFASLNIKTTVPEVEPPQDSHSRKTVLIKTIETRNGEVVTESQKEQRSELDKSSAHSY
inactive: alvocidib 0.062 | Tubastatin A 0.021 | [1] -0.049 | defactinib -0.081 | [2] -0.133 | encorafenib -0.023 | [3] -0.178 | alisertib -0.012 | [4] -0.028 | gefitinib 0.014 | lapatinib 0.082 | pictilisib 0.131 | crizotinib 0.05 | [5] 0.03 | duvelisib 0.051 | gandotinib -0.08 | tozasertib 0.096 | doramapimod -0.015 | bafetinib 0.025 | [6] 0.001

PI4K2A (UniProt Q9BTU6)
Sequence of UniProt Q9BTU6 (Q9BTU6 whole entry, looked up): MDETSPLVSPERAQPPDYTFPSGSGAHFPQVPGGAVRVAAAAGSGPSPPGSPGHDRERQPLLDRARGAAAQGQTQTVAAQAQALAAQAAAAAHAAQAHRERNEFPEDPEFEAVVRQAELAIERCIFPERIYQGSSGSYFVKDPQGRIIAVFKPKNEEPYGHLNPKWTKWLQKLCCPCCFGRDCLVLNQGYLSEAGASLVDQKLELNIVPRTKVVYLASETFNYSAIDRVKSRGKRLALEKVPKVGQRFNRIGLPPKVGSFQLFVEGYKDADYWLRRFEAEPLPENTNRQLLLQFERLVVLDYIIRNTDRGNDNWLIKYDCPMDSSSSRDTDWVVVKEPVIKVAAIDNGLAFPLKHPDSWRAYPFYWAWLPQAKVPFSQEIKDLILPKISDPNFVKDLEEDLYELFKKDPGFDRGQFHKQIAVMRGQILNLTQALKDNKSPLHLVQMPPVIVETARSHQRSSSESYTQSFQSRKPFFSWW
inactive: alvocidib -0.006 | Tubastatin A -0.037 | [1] 0.021 | defactinib -0.023 | [2] 0.012 | encorafenib 0.022 | [3] -0.092 | alisertib -0.008 | [4] -0.056 | gefitinib 0.021 | lapatinib -0.02 | pictilisib -0.036 | crizotinib 0.003 | [5] -0.006 | duvelisib 0.054 | gandotinib -0.03 | tozasertib -0.025 | doramapimod -0.008 | bafetinib 0.008 | [6] 0.014

PDAP1 (UniProt Q13442)
inactive: alvocidib -0.074 | Tubastatin A 0.063 | [1] 0.004 | defactinib -0.012 | [2] 0.109 | encorafenib -0.038 | [3] -0.017 | alisertib 0.006 | [4] 0.018 | gefitinib -0.029 | lapatinib -0.004 | pictilisib 0.03 | crizotinib 0.043 | duvelisib -0.043 | gandotinib 0.135 | tozasertib -0.026 | doramapimod -0.03 | bafetinib 0.006 | [6] 0.089
active: [5] -0.232

PHLDB1 (UniProt Q86UU1)
Sequence of UniProt Q86UU1 (Q86UU1 whole entry, looked up): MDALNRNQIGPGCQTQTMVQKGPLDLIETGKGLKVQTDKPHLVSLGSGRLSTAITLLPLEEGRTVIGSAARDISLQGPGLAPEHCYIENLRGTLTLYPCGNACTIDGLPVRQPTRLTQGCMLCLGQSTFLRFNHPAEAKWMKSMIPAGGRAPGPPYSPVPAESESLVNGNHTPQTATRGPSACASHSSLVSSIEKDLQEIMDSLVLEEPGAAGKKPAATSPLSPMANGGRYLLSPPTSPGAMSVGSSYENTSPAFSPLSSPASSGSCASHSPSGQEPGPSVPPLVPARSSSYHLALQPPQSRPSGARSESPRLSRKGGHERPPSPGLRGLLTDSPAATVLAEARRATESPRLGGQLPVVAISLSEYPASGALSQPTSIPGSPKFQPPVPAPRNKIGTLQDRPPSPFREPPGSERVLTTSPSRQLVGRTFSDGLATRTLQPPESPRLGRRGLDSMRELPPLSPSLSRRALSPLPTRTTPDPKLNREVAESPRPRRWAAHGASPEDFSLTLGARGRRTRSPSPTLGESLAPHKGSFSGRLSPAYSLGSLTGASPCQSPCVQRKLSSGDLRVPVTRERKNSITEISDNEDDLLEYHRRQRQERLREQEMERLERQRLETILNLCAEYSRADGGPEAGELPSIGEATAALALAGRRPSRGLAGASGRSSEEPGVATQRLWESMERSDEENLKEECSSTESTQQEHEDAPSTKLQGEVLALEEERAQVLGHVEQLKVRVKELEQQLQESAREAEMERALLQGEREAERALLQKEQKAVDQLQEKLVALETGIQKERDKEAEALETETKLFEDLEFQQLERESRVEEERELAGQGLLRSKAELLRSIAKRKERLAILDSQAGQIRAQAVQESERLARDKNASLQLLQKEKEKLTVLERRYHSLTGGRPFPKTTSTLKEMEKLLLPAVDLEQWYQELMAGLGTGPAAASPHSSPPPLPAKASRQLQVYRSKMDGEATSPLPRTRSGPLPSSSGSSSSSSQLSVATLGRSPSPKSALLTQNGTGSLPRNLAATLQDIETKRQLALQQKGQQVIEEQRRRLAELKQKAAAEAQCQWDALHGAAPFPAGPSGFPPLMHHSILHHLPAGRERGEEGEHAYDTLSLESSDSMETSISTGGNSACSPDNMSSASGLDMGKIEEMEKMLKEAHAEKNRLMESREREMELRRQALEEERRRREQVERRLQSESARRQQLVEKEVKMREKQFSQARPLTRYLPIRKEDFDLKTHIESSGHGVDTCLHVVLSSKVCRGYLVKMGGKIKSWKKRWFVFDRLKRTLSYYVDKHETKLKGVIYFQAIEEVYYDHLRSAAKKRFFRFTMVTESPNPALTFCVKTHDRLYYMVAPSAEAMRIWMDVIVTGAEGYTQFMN
inactive: alvocidib -0.067 | Tubastatin A -0.1 | [1] -0.031 | defactinib 0.023 | [2] 0.049 | encorafenib -0.041 | [3] -0.05 | alisertib 0.009 | [4] -0.037 | gefitinib 0.017 | lapatinib -0.052 | pictilisib 0.034 | crizotinib -0.154 | [5] -0.06 | duvelisib -0.028 | gandotinib 0.073 | tozasertib -0.047 | doramapimod 0.076 | bafetinib -0.112 | [6] 0.031

PDPK1 (UniProt O15530)
active: [2] 0.501
inactive: alvocidib 0.009 | Tubastatin A -0.121 | [1] 0.107 | defactinib 0.21 | encorafenib -0.019 | [3] 0.109 | alisertib 0.153 | [4] 0.15 | gefitinib 0.016 | lapatinib -0.04 | pictilisib -0.051 | crizotinib 0.03 | [5] 0.262 | duvelisib -0.039 | gandotinib 0.092 | tozasertib -0.029 | doramapimod -0.012 | bafetinib -0.021 | [6] -0.211

POLD1 (UniProt P28340)
inactive: alvocidib 0.012 | Tubastatin A -0.075 | [1] 0.035 | defactinib 0.027 | [2] 0.011 | encorafenib 0.008 | [3] 0.074 | alisertib 0.007 | [4] 0.007 | gefitinib -0.036 | lapatinib -0.014 | pictilisib -0.021 | crizotinib -0.022 | [5] 0.013 | duvelisib -0.019 | gandotinib -0.061 | tozasertib 0.003 | doramapimod 0.02 | bafetinib -0.022 | [6] 0.017

POMP (UniProt Q9Y244)
Sequence of UniProt Q9Y244 (Q9Y244 whole entry, looked up): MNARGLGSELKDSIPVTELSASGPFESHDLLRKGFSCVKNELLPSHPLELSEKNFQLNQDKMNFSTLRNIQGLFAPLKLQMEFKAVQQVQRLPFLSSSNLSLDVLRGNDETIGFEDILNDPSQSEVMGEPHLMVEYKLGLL
inactive: alvocidib 0.072 | Tubastatin A -0.061 | [1] 0.035 | defactinib 0.024 | [2] -0.03 | encorafenib 0.074 | [3] -0.002 | alisertib -0.013 | [4] -0.033 | gefitinib -0.093 | lapatinib 0.048 | pictilisib 0.031 | crizotinib -0.054 | [5] 0.221 | duvelisib 0.11 | gandotinib -0.063 | tozasertib 0.022 | doramapimod 0.038 | bafetinib 0.017 | [6] -0.038

PTGR2 (UniProt Q8N8N7)
Sequence of UniProt Q8N8N7 (Q8N8N7 whole entry, looked up): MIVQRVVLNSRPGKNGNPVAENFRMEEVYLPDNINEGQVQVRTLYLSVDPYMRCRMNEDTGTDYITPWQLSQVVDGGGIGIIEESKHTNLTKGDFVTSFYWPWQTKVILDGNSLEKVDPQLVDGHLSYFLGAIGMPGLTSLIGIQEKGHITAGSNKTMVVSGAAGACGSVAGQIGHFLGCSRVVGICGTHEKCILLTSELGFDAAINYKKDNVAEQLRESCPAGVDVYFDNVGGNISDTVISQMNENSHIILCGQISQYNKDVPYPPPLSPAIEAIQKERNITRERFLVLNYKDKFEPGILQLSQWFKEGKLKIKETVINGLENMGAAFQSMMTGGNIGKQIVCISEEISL
active: [3] 0.694
inactive: alvocidib 0.018 | Tubastatin A -0.023 | [1] 0.02 | defactinib 0.018 | [2] -0.021 | encorafenib -0.043 | alisertib 0.014 | [4] 0.004 | gefitinib -0.007 | lapatinib -0.003 | pictilisib 0.014 | crizotinib -0.029 | [5] -0.04 | duvelisib 0.02 | gandotinib 0.01 | tozasertib 0.04 | doramapimod -0.04 | bafetinib -0.003 | [6] -0.004

PWP2 (UniProt Q15269)
inactive: alvocidib -0.014 | Tubastatin A -0.073 | [1] 0.027 | defactinib 0.042 | [2] 0.061 | encorafenib 0.035 | [3] -0.033 | alisertib 0.004 | [4] -0.007 | gefitinib -0.057 | lapatinib -0.017 | pictilisib -0.012 | crizotinib 0.001 | [5] -0.016 | duvelisib 0.005 | gandotinib -0.075 | tozasertib -0.013 | doramapimod -0.017 | bafetinib -0.023 | [6] 0.029

PDE2A (UniProt O00408)
Sequence of UniProt O00408 (O00408 whole entry, looked up): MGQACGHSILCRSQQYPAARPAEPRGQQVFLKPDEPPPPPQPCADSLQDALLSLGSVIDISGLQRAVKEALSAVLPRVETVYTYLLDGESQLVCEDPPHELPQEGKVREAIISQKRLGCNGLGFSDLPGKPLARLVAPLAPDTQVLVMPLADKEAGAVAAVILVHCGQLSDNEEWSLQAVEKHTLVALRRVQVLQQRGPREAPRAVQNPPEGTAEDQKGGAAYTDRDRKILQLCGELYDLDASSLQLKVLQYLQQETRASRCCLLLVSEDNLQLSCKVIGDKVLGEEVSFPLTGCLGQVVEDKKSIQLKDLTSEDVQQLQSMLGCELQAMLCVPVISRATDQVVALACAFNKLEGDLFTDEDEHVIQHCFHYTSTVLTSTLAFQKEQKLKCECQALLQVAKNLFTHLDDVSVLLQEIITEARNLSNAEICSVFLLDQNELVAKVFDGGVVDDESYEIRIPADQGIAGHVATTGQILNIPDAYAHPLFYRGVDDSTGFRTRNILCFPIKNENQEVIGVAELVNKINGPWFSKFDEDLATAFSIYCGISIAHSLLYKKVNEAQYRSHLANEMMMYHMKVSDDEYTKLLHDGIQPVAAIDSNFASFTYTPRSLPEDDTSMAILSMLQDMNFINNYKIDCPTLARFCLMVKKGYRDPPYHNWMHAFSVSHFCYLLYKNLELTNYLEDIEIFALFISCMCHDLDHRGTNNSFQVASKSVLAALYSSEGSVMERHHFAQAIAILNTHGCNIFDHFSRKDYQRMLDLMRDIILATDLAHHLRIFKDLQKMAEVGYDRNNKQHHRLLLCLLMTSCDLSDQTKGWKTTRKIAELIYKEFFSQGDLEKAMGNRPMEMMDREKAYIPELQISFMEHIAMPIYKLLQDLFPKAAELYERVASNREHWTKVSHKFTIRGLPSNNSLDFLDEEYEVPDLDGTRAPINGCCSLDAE
inactive: alvocidib 0.038 | Tubastatin A 0.275 | [1] 0.044 | defactinib -0.24 | [2] 0.028 | encorafenib 0.11 | [3] -0.019 | alisertib 0.014 | [4] 0.048 | gefitinib -0.01 | lapatinib 0.005 | pictilisib 0 | crizotinib 0.074 | [5] 0.05 | duvelisib -0.042 | gandotinib 0.138 | tozasertib 0.049 | doramapimod -0.057 | bafetinib 0.051 | [6] 0.041

PRKAB2 (UniProt O43741)
Sequence of UniProt O43741 (O43741 whole entry, looked up): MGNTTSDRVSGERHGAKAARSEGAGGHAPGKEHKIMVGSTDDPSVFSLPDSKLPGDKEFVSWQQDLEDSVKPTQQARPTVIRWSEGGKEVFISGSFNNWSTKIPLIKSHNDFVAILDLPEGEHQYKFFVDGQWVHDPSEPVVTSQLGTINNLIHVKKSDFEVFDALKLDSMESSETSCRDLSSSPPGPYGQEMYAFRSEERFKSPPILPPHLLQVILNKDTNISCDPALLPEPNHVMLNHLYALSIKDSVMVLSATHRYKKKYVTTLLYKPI
active: [5] -0.698
inactive: alvocidib -0.122 | Tubastatin A -0.016 | [1] 0.286 | defactinib 0.057 | [2] 0.062 | encorafenib -0.04 | [3] -0.09 | alisertib -0.062 | [4] 0.058 | gefitinib -0.126 | lapatinib -0.029 | pictilisib 0.09 | crizotinib -0.013 | duvelisib 0.019 | gandotinib 0.25 | tozasertib 0.111 | doramapimod 0.039 | bafetinib 0.052 | [6] 0.142

PICALM (UniProt H0YEH1)
active: [5] -0.47 | [6] 0.335
inactive: alvocidib -0.206 | Tubastatin A 0.126 | [1] 0.098 | defactinib 0.006 | [2] 0 | encorafenib -0.038 | [3] 0.098 | alisertib 0.049 | [4] -0.042 | gefitinib -0.036 | lapatinib 0.046 | pictilisib 0.016 | crizotinib -0.086 | duvelisib -0.075 | gandotinib 0.238 | tozasertib 0.152 | doramapimod 0.274 | bafetinib 0.018
